# Screens (PubChem)
# ATXN2 expr inh: Primary qHTS for Inhibitors of ATXN expression; HEK-293 ATXN2-luciferase reporter, luminescence, 24 h; Potency, µM (titrated, usually from 57 µM), inactives show at the highest dose activity change, negative = inhibition, usual class: inhibitors; 360,000 tested, 0.72% active; further: on the % scale 0 is the no-effect control and ±100 the full control effect; nearly all actives have a fitted effect of over 55% in size
#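 qHTS (up to 57 uM final) was run with 24 h compound exposure of reporter cells at 37 °C. Each well was multiplexed: SteadyGlo luminescence measured ATXN2-luciferase expression after a fluorogenic Gly-Phe-AFC viability readout (25 uM final).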
# ATXN viability: Viability Counterscreen for Primary qHTS for Inhibitors of ATXN expression; Potency, µM (highest dose often 56.7 µM), hits mostly cytotoxic; S2 cells (HEK-293 line with an ATXN2-luciferase reporter) viability, CellTiter-Fluor protease fluorescence, 24 h; AID 651635, 2014; 400,000 tested, 0.49% active; further: nearly all actives have a fitted effect of over 40% in size
# RORgamma inh: qHTS for inhibitors of ROR gamma transcriptional activity; Nuclear receptor ROR-gamma (Mus musculus), P51450; Drosophila S2 Gal4-RORgamma UAS-luciferase reporter, 20 h; Potency, µM (doses to about 53.6 µM), without a hit: top-dose activity change, negative = inhibition, actives largely listed as inhibitors; 310,000 tested, 5.4% active; further: on the % scale 0 is the no-effect control and ±100 the full control effect; nearly all actives have a fitted effect of over 60% in size
# Target sequence (P51450 whole entry, looked up, the tested form may be a part): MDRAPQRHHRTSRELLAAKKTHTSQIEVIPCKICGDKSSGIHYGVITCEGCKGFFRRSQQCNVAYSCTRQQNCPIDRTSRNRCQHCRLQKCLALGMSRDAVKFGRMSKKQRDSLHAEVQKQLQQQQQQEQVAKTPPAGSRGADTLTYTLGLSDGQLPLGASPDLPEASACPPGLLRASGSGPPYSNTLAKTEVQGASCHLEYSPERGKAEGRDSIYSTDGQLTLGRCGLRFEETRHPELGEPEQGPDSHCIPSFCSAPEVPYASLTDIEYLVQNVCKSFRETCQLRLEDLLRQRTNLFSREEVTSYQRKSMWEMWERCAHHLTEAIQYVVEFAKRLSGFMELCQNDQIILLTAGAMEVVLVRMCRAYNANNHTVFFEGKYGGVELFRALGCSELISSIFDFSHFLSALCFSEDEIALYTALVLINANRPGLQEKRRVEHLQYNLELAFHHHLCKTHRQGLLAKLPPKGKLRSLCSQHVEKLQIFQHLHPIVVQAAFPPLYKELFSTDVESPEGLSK
#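 Stably transfected Drosophila Schneider cells are the test system, with ROR gamma fused to Gal4 and luciferase under UAS control; luminescence is read after 20 hr of 700 uM copper sulfate induction at ambient temperature.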
# HepG2 viability: qHTS for Inhibitors of TGF-b: Cytotox Counterscreen | HepG2 CAGA-GFP viability, ATP luminescence, 18 h | 410,000 tested, 0.76% active | Potency, µM (doses to about 46.1 µM), for inactives: at the top dose activity change, negative = cytotoxicity, most hits filed as cytotoxic
#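 CellTiter-Glo luminescence gave cytotoxicity after 18 hours at 37 degrees C. The cells were HepG2 CAGA-GFP in 1% FBS DMEM, stimulated with 500 pg/mL TGF-beta after compound addition. %Activity was normalised to no-cell wells (complete cell-killing) and DMSO (no toxicity), and curves were fitted and classified.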
# TGFb SMAD3 inh: qHTS for Inhibitors of TGF-b; Potency, µM (series often up to 46.1 µM), for inactives: at the top dose activity, negative = inhibition, most hits filed as inhibitors; HepG2 CAGA-GFP TGF-b/SMAD3 reporter, GFP fluorescence, 18 h; TGF-beta stimulated, 500 pg/mL final; 410,000 tested, 1.2% active; AID 588855, 2011; further: on the % scale 0 is the no-effect control and ±100 the full control effect; nearly all actives have a fitted effect of over 65% in size
#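 Read-out: total well GFP (ex488/em500-530) summed from mean per-cell fluorescence. Cells: HEPG2 CAGA-GFP, 1% FBS DMEM, 18 h at 37 degrees C with 500 pg/mL final TGF-beta. Unstimulated wells served as the full-inhibition control; stimulated DMSO wells = 0%.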
# Gal4-VP16 FLuc: VP16 counterscreen qHTS for inhibitors of ROR gamma transcriptional activity; Drosophila S2 Gal4-VP16 UAS-luciferase, luminescence, 20 h; AID 2546, 2010; Potency, µM (top dose mostly 53.6 µM), without a hit: at the top dose activity, negative = inhibition, hits mostly inhibitors; 310,000 tested, 3.5% active;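 further: Gal4-VP16 expression switched on by copper sulfate through the metallothionein promoter; on the % scale 0 is the no-effect control and ±100 the full control effect; nearly all actives have a fitted effect of over 50% in size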
# * = called active by the depositor; i = inactive; u = inconclusive; x = no result shown; ! = repeats disagree; [ ] = remark or other dose. The list is not random: actives were taken first. Their share in the collection is about 6.3%. The call rests on the fitted dose curve; in most records, active means well fitted curve in the direction sought with a large enough effect; inconclusive means small, poorly fitted or top-dose-only effect, or another doubt; inactive means no such curve, though single readings can be large; an effect the other way counts as inactive or inconclusive. Potency means the concentration at half of the fitted maximal effect.
SMILES,ATXN2 expr inh,ATXN viability,RORgamma inh,HepG2 viability,TGFb SMAD3 inh,Gal4-VP16 FLuc
CCOc1ccc(CNC(=O)c2oc3c(c2C)-c2nn(Cc4cccc(Cl)c4)cc2CC3)cc1,x,x,x,-3%,-26%,x
COc1ccccc1N1C(=O)c2cccc3c(N(C)CCO)ccc(c23)C1=O,-9%,i,u,-25%,71%,-17%
COc1ccc2nc3c(c(-c4ccccc4)c2c1)CCC3,4%,i,11µM*,-25%,-7%,18µM*!
COc1cn(CC(=O)Nc2ccc(C)cc2C)c(CN2CCCCC2)cc1=O,x,x,x,8%,0%,x
Cc1cc(/C=N/O)c(C)n1-c1ccc(Br)cc1,-15%,i,u,-17%,-7%,-9%
COC(=O)Cn1c(CCS(=O)(=O)c2ccc(Cl)cc2)nc2ccccc21,3%,i,3.5µM*,-22%,u,4%
Cc1ccc(-c2csc(NC(=O)C[n+]3cc(-c4ccccc4)n4c3CCC4)n2)cc1,-14%,u,37%,-10%,22µM*,-1%
C=CCn1c(O)c(N=Nc2ccccc2[N+](=O)[O-])c2ccccc21,x,i,x,-17%,-18%,x
CCc1ccc(O)c(N=Cc2cccc(C)c2O)c1,2%,i,11µM*,-44%,u,u
CCn1nc(C(=O)Nc2nc3ccccc3[nH]2)c2ccccc2c1=O,-5%,i,11µM*,-16%,u,u
COc1ccc(NC(=O)CCCc2nnc3n(CCC(C)C)c(=O)c4sccc4n23)cc1Cl,x,x,x,-30%,u,x
C/C(=N\Nc1nc2ccccc2[nH]1)c1ccc(Cl)s1,u,x,2.2µM*,-16%,u,2.8µM*
CC12CC(c3ccccc3O1)C(/C(N)=N/NC(=O)c1ccc(F)cc1)C(=O)N2 (stereo not drawn),-20%[11.3 µM],i,4.5µM*,-13%,-9%,u
Cc1nn(-c2ccccc2)c(C)c1CC(=O)NCC1Cc2cc(F)cc(-c3cccnc3)c2O1 (stereo not drawn),x,i,x,x,x,x
CCCC(NC(=O)CCc1c(C)c2cc3c4c(oc3c(C)c2oc1=O)CCCC4)C(=O)O (stereo not drawn),-31%,i,0.79µM*,-11%,-6%,-23%
S=C(Nc1cc(Cl)cc(Cl)c1)NC1CCN(Cc2ccccc2)CC1,u,u,u,16µM*,u,u
CCCn1c(/C=C/c2ccccc2)nc2ccccc21,96%,u,5.6µM*,-23%,8%,u
CCOC(=O)C(=Cc1cc(=O)c(OC)co1)C(=O)OCC,u,u,4.5µM*,14µM*,7.1µM*,5µM*
Cc1nn(-c2ccccc2)c(C)c1/C=N/n1c(-c2ccc(Cl)cc2)n[nH]c1=S,-27%,i,13µM*,6%,-35%,8.9µM*
O=C(O)CCN1C(=O)/C(=C\c2ccncc2)SC1=S,x,i,-11%,-2%,-10%,10%
O=C(CSc1ccc(Cl)cc1)Nc1nnc(-c2cccc([N+](=O)[O-])c2)s1,-22%,i,10µM*,6%,4%,u
COc1ccc(-n2cnc(N)c2C(=O)c2cccc([N+](=O)[O-])c2)cc1,-5%,i,11µM*,-15%,5%,-19%
S=c1[nH]nc(CN2CCCC2)n1Cc1ccccc1,-12%,i,11µM*,-1%,-4%,-8%
Cc1ccc2c(CNCc3ccc(C)o3)c(C(=O)O)n(Cc3ccc(F)cc3)c2c1,u,x,x,-45%,-29%,x
